Consider eight sequences from the supplement of paper PMC6555819.

Assay in all cases: PBM binding z-score (relative to random genomic background probes); higher = stronger binding; sequences stand for … in GC…GCGATTGACAGCGTAGAATGAAGG
For assay [1], the system named is LXRa:RXRa (NR concentration 270 nM, RXRa partner concentration 90 nM). The procedure, abridged: (§1)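 Ligand-free nuclear receptor dimers were bound for 1 h to custom Agilent 4×180K protein-binding microarrays. Detection used antibodies against each partner (one per run). Binding z-scores rest on regression-normalized fluorescence, with random background probes as the reference.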

The subject of assay [2] is LXRa homodimer (NR concentration 270 nM). The method, boiled down:
as §1

Assay [3] relates to LXRb homodimer (NR concentration 270 nM). The procedure, abridged:
as §1

Assay [4] deals with PPARa:RXRa (NR concentration 270 nM, RXRa partner concentration 90 nM). The method, boiled down:
as §1

The test system of assay [5] is PPARg:RXRa (NR concentration 180 nM, RXRa partner concentration 90 nM). The procedure, abridged:
as §1

Assay [6] has as its system PPARg:RXRa 270nM:90nM, anti-RXR (NR concentration 270 nM, RXRa partner concentration 90 nM). The method, boiled down: as §1
Assay [7] relates to PPARg:RXRa 30nM:10nM, anti-RXR (NR concentration 30 nM, RXRa partner concentration 10 nM). The procedure, abridged:
as §1

Assay [8] relates to PPARg:RXRa 90nM:30nM, anti-RXR (NR concentration 90 nM, RXRa partner concentration 30 nM). The method, boiled down: as §1
For assay [9], the system named is PPARg:RXRa DBDmut IVT, anti-RXR (DBD mutation: RXRa K156A/R161A, NR concentration 270 nM, RXRa partner concentration 90 nM). The procedure, abridged:
as §1

For assay [10], the system named is PPARg:RXRa IVT, anti-PPARg (NR concentration 270 nM, RXRa partner concentration 90 nM). The method, boiled down: as §1
Assay [11] concerns PPARg DBDmut:RXRa IVT, anti-PPARg (DBD mutation: PPARg1 K132A/R137A, NR concentration 270 nM, RXRa partner concentration 90 nM). The procedure, abridged:
as §1

The test system of assay [12] is PPARg DBDmut IVT, anti-PPARg (DBD mutation: PPARg1 K132A/R137A, NR concentration 270 nM). The procedure, abridged: as §1
The subject of assay [13] is PPARg homodimer (NR concentration 180 nM). The method, boiled down: as §1
The test system of assay [14] is PXR:RXRa (NR concentration 270 nM, RXRa partner concentration 90 nM). The procedure, abridged: as §1
The subject of assay [15] is PXR homodimer (NR concentration 270 nM). The method, boiled down: as §1
For assay [16], the system named is RARa:RXR (NR concentration 270 nM, RXRa partner concentration 90 nM). The procedure, abridged: as §1
Assay [17] deals with RARa homodimer (NR concentration 270 nM). The method, boiled down:
as §1

The test system of assay [18] is RARb:RXRa (NR concentration 270 nM, RXRa partner concentration 90 nM). The procedure, abridged: as §1
In assay [19] the test system is RARb homodimer (NR concentration 270 nM). The procedure, abridged: as §1

TTACCAAGGTGAAAGGTCGTTGCTGCACGCCTTG: the PBM binding z-score in [1] is 3.07; in assay [2], 0.401; in [3], -0.185; in assay [4], 5.33; in assay [5], 8.98; in assay [6], 7.85. The PBM binding z-score was found to be 8.63 in assay [7]; 8.9 in assay [8]; 2.97 in [9]; 5.07 in assay [10]; 0.655 in assay [11]; 0.268 in [12]. For the same sequence, the PBM binding z-score is 1.88 in assay [13]; 3.88 in assay [14]; 0.364 in [15]; 5.58 in assay [16]; -0.419 in assay [17]; 3.14 in assay [18]. Also, the PBM binding z-score in assay [19] is 2.59.
Turning to TAGCCTAGGTCACATCGGGCCAGTATACGCTATA, the PBM binding z-score in [1] stood at 3.44; in assay [2], 0.038; in [3], 0.0362; in assay [4] it was 3.16; in assay [5], 2.64; in assay [6], 2.61. For the same sequence, the PBM binding z-score was 0.683 in [7]; 1.59 in [8]; 2.1 in assay [9]; 3.51 in [10]; 0.246 in assay [11]; -0.263 in [12]. Moreover, the PBM binding z-score in [13] is 0.979; in assay [14] it was 2.26; in assay [15] it was -0.395; in [16], 2.25; in [17], -0.254; in [18], 3.84. Further, in [19], the PBM binding z-score was 2.63.
As to CAAACTAGGTCAAGGTCTAAGTCGGTTTGTGCCA, the PBM binding z-score in assay [1] stood at 2.44; in [2] it was 0.318; in [3], 0.246; in [4], 4.92; in [5] it was 8.27; in assay [6] it was 7.05. In addition, the PBM binding z-score amounted to 5.25 in assay [7]; 6.46 in assay [8]; 8.12 in [9]; 8.57 in [10]; 4.39 in assay [11]; 3.12 in [12]. For the same sequence, the PBM binding z-score is 2 in assay [13]; 1.67 in assay [14]; 0.201 in assay [15]; 2.3 in assay [16]; 0.357 in [17]; 4.24 in assay [18]. This sequence also had a PBM binding z-score in [19] of 3.49.
TCTATTAGTTGATTAGGGCAACCGAAACAGCGGA: the PBM binding z-score stood at 0.552 in [1]; 0.193 in assay [2]; 0.613 in assay [3]; 1.05 in assay [4]; 0.303 in [5]; 2.14 in assay [6]. For the same sequence, the PBM binding z-score in assay [7] came out at 3.65; in assay [8], 2.63; in [9] it was 2.02; in assay [10], 1.84; in assay [11] it was 0.572; in assay [12], 0.488. For the same sequence, the PBM binding z-score in assay [13] came to 1.34; in [14], 0.609; in [15] it was 0.491; in assay [16], 1.03; in assay [17], 1.33; in [18] it was 0.953. In assay [19], this sequence gave a PBM binding z-score of 0.738.
Take CAAACCAGGTCACAGAGGTCAAAGTCCGTGCGTA: the PBM binding z-score in assay [1] amounted to 6.8; in assay [2] it was 7.74; in assay [3] it was 2.6; in assay [4] it was 6.49; in assay [5] it was 8.73; in assay [6], 7.69. Further, the PBM binding z-score in [7] is 5.28; in [8], 7.12; in [9], 6.56; in [10] it was 7.43; in assay [11] it was 3.56; in assay [12], 2.74. For the same sequence, the PBM binding z-score amounted to 5.78 in assay [13]; 7.23 in assay [14]; 14.2 in [15]; 4.25 in assay [17]; 5.41 in assay [18]; 5.56 in [19].
Turning to ATATGTAGGTTAAGCGTCATTCAGGTTGGTTCGC, the PBM binding z-score stood at 1.08 in assay [1]; 0.422 in [2]; 0.251 in [3]; 4.16 in assay [4]; 6.75 in assay [5]; 6.77 in assay [6]. In addition, the PBM binding z-score in assay [7] was 5; in assay [8] it was 6.63; in assay [9], 7.13; in assay [10], 7.49; in assay [11] it was 1.71; in [12] it was 1.99. Besides, the PBM binding z-score is 1.04 in assay [13]; 0.685 in assay [14]; -0.178 in [15]; 0.705 in assay [16]; 0.512 in [17]; 1.17 in assay [18]. The sequence also showed a PBM binding z-score in assay [19] of 0.88.
Consider TTACCAAGGTCAAGGTCGTTGATCCCTCTGTAGA, for which the PBM binding z-score was determined as 5.51 in assay [1]; 3.05 in [2]; 1.11 in [3]; 5.9 in assay [4]; 6.32 in [5]; 6.38 in [6]. Further, the PBM binding z-score in assay [7] was 3.44; in [8], 5.46; in [9] it was 3.67; in assay [10] it was 5.09; in assay [11], 1.64; in [12], 0.631. Besides, the PBM binding z-score amounted to 4.12 in assay [13]; 5.31 in [14]; 2.27 in assay [15]; 5.57 in [16]; 1.71 in assay [17]; 4.86 in assay [19].
For the sequence CGTCCAAGGTCATAGGGGGTCAGTGAAGACAGAT, the PBM binding z-score in [1] was 7.05; in [2], 4.02; in [3], 8.62; in [4] it was 6.34; in assay [5], 7.32; in [6], 7.58. Further, the PBM binding z-score in assay [7] was 4.55; in assay [8], 6.71; in assay [9], 3.59; in assay [10] it was 5.56; in [11], 5.09; in assay [12], 6.03. Besides, the PBM binding z-score in assay [13] stood at 6.75; in assay [14], 6.98; in [15], 6.58; in assay [16] it was 7.02; in assay [17] it was 4.01; in assay [18], 5.56. For the same sequence, in assay [19], the PBM binding z-score is 5.51.
